Most compounds without a hit are left out; they make up all but 9.7% or so of the library.
Autofluor 339 – intrinsic fluorescence of library compounds, ex339/em460 – biochemical, MLSMR library, data from DPM-DC assay, artefact control, profiling panel. AID 709. compound autofluorescence, ex339/em460 nm, NADH buffer; active compounds read high; 1 = no-compound wells, NADH background. actives 5.5% (n = 65,000). fluorescence fold increase at 10 µM;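 active means at 10 µM, mean starting fluorescence two-fold or more over control wells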;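 further: signal is the first read of a kinetic run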
WNV protease inh – blocks West Nile virus NS2B-NS3 protease activity; P06935; WNV NS2B-NS3 protease, fluorogenic substrate Ex360/Em465; active compounds read low; z-score (test concentration not listed); actives 0.18% (n = 65,000); AID 577; in the data active means z-score below about -3
M1 antagonist – blocks the rat M1 muscarinic receptor response to acetylcholine; P08482; CHO-M1 cells, Fluo-4 calcium, ACh EC80 antagonist mode; active compounds read low; B-score at 10 µM; actives 3.4% (n = 64,000); AID 628;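 active means calcium fluorescence response, raw or row-and-column corrected B-score, differing from the plate sample mean either way at a set confidence level, mostly lower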
M1 agonist – activates the M1 muscarinic receptor | CHO-M1 cells, Fluo-4 calcium fluorescence, agonist mode; active compounds read high | B-score at 10 µM | actives 3% (n = 64,000);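 active means fluorescence rise, raw or as B-score row- and column-corrected plate score, outside the 99.7% band of its plate's samples, either direction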
Abs 340nm – compound absorbs light at 340 nm; compound absorbance at 340 nm, fold over control; fold change at 10 µM; 65,000 tested, under 10 active; AID 708;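 active means at 10 µM dose, initial 340 nm absorbance at least 2 fold that of control wells; inactive means change under 2 fold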;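 further: initial absorbance extrapolated from kinetic A340 decline of NADH oxidation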
BAP1 block – human BAP1 deubiquitinase inhibition; Q92560; recombinant BAP1, Ub-AMC hydrolysis fluorescence kinetic; active compounds read low; calls only at 20 µM; actives 0.48% (n = 72,000); AID 436;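 active means activity remaining at or below 50% of control, provided the compound also passes the data quality filters; inactive means the rest, including low values that fail the filters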
Target sequence (Q92560 whole entry, looked up): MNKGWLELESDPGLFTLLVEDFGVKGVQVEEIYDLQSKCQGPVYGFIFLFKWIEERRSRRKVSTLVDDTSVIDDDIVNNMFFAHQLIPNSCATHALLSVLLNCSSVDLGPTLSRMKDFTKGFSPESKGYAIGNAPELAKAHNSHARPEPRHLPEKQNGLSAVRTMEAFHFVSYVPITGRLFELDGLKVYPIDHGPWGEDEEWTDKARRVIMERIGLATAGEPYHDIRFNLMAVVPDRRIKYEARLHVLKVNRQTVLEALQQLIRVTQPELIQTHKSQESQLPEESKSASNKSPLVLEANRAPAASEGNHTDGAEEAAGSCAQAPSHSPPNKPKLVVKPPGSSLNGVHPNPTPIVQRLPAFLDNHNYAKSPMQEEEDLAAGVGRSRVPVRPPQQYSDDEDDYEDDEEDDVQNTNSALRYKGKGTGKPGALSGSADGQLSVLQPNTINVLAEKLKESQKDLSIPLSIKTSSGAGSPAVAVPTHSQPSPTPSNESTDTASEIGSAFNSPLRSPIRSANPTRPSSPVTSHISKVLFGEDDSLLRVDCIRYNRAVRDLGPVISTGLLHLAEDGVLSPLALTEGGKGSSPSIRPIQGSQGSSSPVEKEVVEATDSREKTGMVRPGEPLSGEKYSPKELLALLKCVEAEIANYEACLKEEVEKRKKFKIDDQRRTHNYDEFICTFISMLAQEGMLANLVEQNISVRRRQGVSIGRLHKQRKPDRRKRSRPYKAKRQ
Of the large screens only hits and unclear results are named; the others gave an inactive call.

O=C(Nc1ccc(-c2nc3ccccc3o2)cc1)C1CCCO1 (stereo not given)	Autofluor 339 2.1
COc1ccc(NC(=O)Nc2cc(C)ccc2OC(F)F)c(OC)c1	M1 antagonist 2
CCc1ccc(NS(=O)(=O)c2ccc3[nH]cc(C(=O)NCC4CCCO4)c(=O)c3c2)cc1 (stereo not given)	none
CN(Cc1c(F)cccc1Cl)c1ccc(S(=O)(=O)N2CCOCC2)cn1	Autofluor 339 2.6
COC(=O)c1ccc(-c2cc(C(=O)O)c3cc4c(cc3n2)OCCO4)cc1	Autofluor 339 4.9
COc1ccc(OC)c(-n2c(N)c(C(=O)NCC3CCCO3)c3nc4ccccc4nc32)c1 (stereo not given)	Autofluor 339 2.1
COc1ccc(C(=O)CSc2nnc(-c3ccc(C)cc3)o2)cc1	WNV protease inh -4.1
C=CCc1ccc(OCC(O)CN2CCCCC2)c(OC)c1 (stereo not given)	none
OCCCc1nc2ccccc2n1Cc1ccc2ccccc2c1	none (no result: Autofluor 339, WNV protease inh, M1 antagonist, M1 agonist, Abs 340nm)
Cc1[nH]c2ccccc2c1-c1nc2ccccc2[nH]1	none
CC1CCc2sc(NC(=O)c3cc(Cl)ccc3[N+](=O)[O-])c(C(N)=O)c2C1 (stereo not given)	none (no result: Autofluor 339, WNV protease inh, M1 antagonist, M1 agonist, Abs 340nm)
Cc1ccc(C(C)C)c(OCC(O)CNC(C)(C)C)c1 (stereo not given)	none (no result: Autofluor 339, WNV protease inh, M1 antagonist, M1 agonist, Abs 340nm)
Cc1cc(C)cc(Nc2ccc(C(=O)O)cc2N)c1	Autofluor 339 2.9
O=S(=O)(c1ccc(-c2cn3ccccc3n2)cc1)N1CCOCC1	Autofluor 339 2.2 (no result: BAP1 block)
COc1ccc(-n2nc3ccc(NC(=O)COc4ccc(Br)cc4)cc3n2)cc1	none (no result: Autofluor 339, WNV protease inh, M1 antagonist, M1 agonist, Abs 340nm)
O=C(Nc1ccccc1C(=O)O)c1cc(S(=O)(=O)Nc2ccc(Br)cc2)ccc1Cl	none (no result: Autofluor 339, WNV protease inh, M1 antagonist, M1 agonist, Abs 340nm)
CCOC(=O)C1=C(C(=O)OCC)SC(=C2C(=S)C(C)(C)N(C(=O)C(F)(F)F)c3ccc(OCC)cc32)S1	none (no result: Autofluor 339, WNV protease inh, M1 antagonist, M1 agonist, Abs 340nm)
CC1(C)Oc2ccc3ccc(=O)oc3c2-c2cnoc21	Autofluor 339 2.2
COc1ccc(-c2nc3ccccc3o2)cc1NC(=O)c1ccc(C(C)C)cc1	none (no result: Autofluor 339, WNV protease inh, M1 antagonist, M1 agonist, Abs 340nm)
CC1=C(C(=O)OCC(C)C)C(c2cccc(Cl)c2)NC(=O)N1 (stereo not given)	none (no result: Autofluor 339, WNV protease inh, M1 antagonist, M1 agonist, Abs 340nm)
Cn1c(=O)n(C)c2cc(/C=N/n3cnnc3)ccc21	Autofluor 339 2.8
CCOC(=O)c1sc2nc(N3CCOCC3)c3c(c2c1N)CCCC3	Autofluor 339 3.7 (not shown: BAP1 block)
Cc1ccc(-c2noc(-c3cccs3)n2)cc1	none
COCc1cc(C)nc(N2CCOCC2)c1C#N	Autofluor 339 2.1
CCc1cccc(C)c1NC(=O)CSc1nnnn1-c1ccc(C(=O)OC)cc1	none (no result: Autofluor 339, WNV protease inh, M1 antagonist, M1 agonist, Abs 340nm)
Cc1ccc(CS(=O)(=O)CCC(=O)NCc2ccc3c(c2)OCO3)cc1	none
COCCCNc1oc(-c2ccccc2OC)nc1C#N	Autofluor 339 3.9 (not shown: BAP1 block)
Cn1c(=O)n(Cc2ccc(Cl)cc2)c(=O)c2c1nc1n2CCN1Cc1ccco1	M1 agonist -2.3
CCN(CC)CCn1c(NC(C)=O)nc2ccccc21	none (no result: Autofluor 339, WNV protease inh, M1 antagonist, M1 agonist, Abs 340nm)
CC1=C(C(=O)N2CCOCC2)C(c2ccsc2)C2=C(CCCC2=O)N1 (stereo not given)	Autofluor 339 2.9
COc1ccc2nc(Nc3nc(C)c(C(C)=O)s3)sc2c1	Autofluor 339 2
COc1cccc(C2NC(=O)NC(C)=C2C(=O)OCC(C)C)c1 (stereo not given)	none (no result: Autofluor 339, WNV protease inh, M1 antagonist, M1 agonist, Abs 340nm)
CCN1CCN(Cc2c(O)ccc3c(=O)c(-c4ccc(OC)c(OC)c4)c(C)oc23)CC1	Autofluor 339 3.9 (not shown: BAP1 block)
CC1(C)CC(=O)C2=C(C1)Nc1ccccc1NC2c1ccccc1OCc1ccccc1 (stereo not given)	none (no result: Autofluor 339, WNV protease inh, M1 antagonist, M1 agonist, Abs 340nm)
CC(C)Oc1ccc(C2C3=C(CC(C)(C)CC3=O)Nc3ccccc3N2C(=O)C(F)(F)F)cc1 (stereo not given)	none (no result: Autofluor 339, WNV protease inh, M1 antagonist, M1 agonist, Abs 340nm)
COc1ccc(OC)c(C(=O)CSc2nnc(-c3ccc(OC)c(OC)c3)o2)c1	Autofluor 339 2
Cc1cccn2cc(-c3ccc(S(=O)(=O)N4CCOCC4)cc3)nc12	Autofluor 339 2.2 (no result: M1 antagonist, M1 agonist)
CCOC(=O)c1c(NC(=O)c2nn(CC)cc2Br)sc(C)c1C	Autofluor 339 3.5
Cn1c(=O)c2c(nc(CN3CCC(C(N)=O)CC3)n2Cc2c(F)cccc2Cl)n(C)c1=O	none
Cc1cccc(-c2nnc(-c3ccc(N)cc3)o2)c1	Autofluor 339 3.7 (not shown: BAP1 block)
CC1=C(C(N)=O)C(c2cccc(O)c2)n2nc(CCCO)nc2N1 (stereo not given)	none
O=c1oc(-c2cccs2)nc2sc3c(c12)CCCCC3	Autofluor 339 2.1
O=C1c2ccccc2C(=O)N1CCCCCCN1CCN(c2cccc(Cl)c2)CC1	none (no result: Autofluor 339, WNV protease inh, M1 antagonist, M1 agonist, Abs 340nm)
CC1(C)Cc2c(C#N)c(NCC3CCCO3)nc(-c3ccco3)c2CO1 (stereo not given)	Autofluor 339 2.3

High-throughput results from PubChem.
